Source: PubChem BioAssay
A selection: hits, their analogues and other compounds. The true share with any hit is near 9.9%.
IL-1B inflam inh = inflammasome signaling inhibition, IL-1 beta readout. hit rate 4.7% among 360,000. activity change, % at 57.5 µM. THP-1 LPS/ATP IL-1B secretion, AlphaLISA, 16 h; active compounds read low; in the data active means activity change below about -50%; inconclusive means mostly about -30% to -49%
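THP-1 cells pretreated 1 hr with compounds (up to 57.5 uM final), then stimulated with LPS (250 ng/mL final) plus ATP (1.25 mM final); secreted IL-1B measured by AlphaLISA after 16 hr, decreased signal indicating inhibition.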
KB-3-1 cytotox = kills parental KB-3-1 adenocarcinoma cells. KB-3-1 viability, CellTiter-Glo ATP luminescence, 72 h. hit rate 1.4% among 400,000. Potency, µM (series often up to 46.1 µM), most hits filed as cytotoxic. AID 1347075; further: nearly all actives have a fitted effect of over 60% in size
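Cells are dispensed, compounds pinned in, plates held at 37 °C for 72 h, then CellTiter-Glo is added and luminescence read after 10 minutes. Cell line: parental KB-3-1 in phenol-red-free DMEM, 10% FBS.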
KB-V1 MDR tox = KB-V1 MDR subline cytotoxicity. KB-V1 MDR cells viability, CellTiter-Glo, 72 h. Potency, µM (top dose mostly 46.1 µM), hits mostly cytotoxic. hit rate 3.4% among 400,000. AID 1347076; further: nearly all actives have a fitted effect of over 60% in size
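Cytotoxicity via CellTiter-Glo luminescence after 72 h compound exposure at 37 degrees C. Cells: drug-selected KB-V1 line, DMEM phenol-red free plus 10% FBS. Compounds tested at multiple concentrations; normalized data fitted to concentration-effect curves.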
MCF10A rereplic = inducers of DNA re-replication in MCF 10A breast cells | MCF 10A DNA re-replication, Hoechst nuclear intensity, 48 h | Potency, µM (highest dose often 46.1 µM), hits mostly activators | hit rate 2.9% among 350,000 | AID 624296; further: nearly all actives have a fitted effect of over 50% in size
SW480 rereplic = DNA re-replication induction in SW480 cells; SW480 DNA re-replication, Hoechst DNA content imaging, 48 h; Potency, µM (top dose mostly 46.1 µM), most hits filed as activators; hit rate 1.8% among 340,000; further: nearly all actives have a fitted effect of over 55% in size
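Compounds, transferred as 23 nL by pin tool, were incubated with cells for 48 hr; DNA content per nucleus was then quantified by Hoechst staining and fluorescence plate imaging.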
A number is an active result; ! = not confirmed by another sample. Unless noted, the call rests on the fitted dose curve; in most records, active means well fitted curve in the direction sought with a large enough effect; inconclusive means small, poorly fitted or top-dose-only effect, or another doubt; inactive means no such curve, though single readings can be large; an effect the other way counts as inactive or inconclusive.

What do the screens show for `COc1c(CC=C(C)C)cc(C2CC(=O)c3c(O)cc(O)cc3O2)cc1CC=C(C)C` (centres undefined)?
IL-1B inflam inh: inconclusive; KB-3-1 cytotox: inactive; KB-V1 MDR tox: inconclusive; MCF10A rereplic: inconclusive; SW480 rereplic: inactive

How did O=C1CCC(C(=O)N2CCCCO2)CN1Cc1cccc(F)c1 (centres undefined) do in these assays?
IL-1B inflam inh: inactive; KB-3-1 cytotox: inactive; KB-V1 MDR tox: inactive; MCF10A rereplic: inactive; SW480 rereplic: inactive

Results for N#Cc1c(N2CCN(C(=O)c3ccccc3Cl)CC2)nc(-c2ccccc2)c2c1CCCC2 ?
IL-1B inflam inh: -58; KB-3-1 cytotox: inactive; KB-V1 MDR tox: inactive; MCF10A rereplic: inconclusive; SW480 rereplic: inactive

How did CN1C(=O)c2ccccc2Sc2ccc(NC(=O)c3ccc(C(F)(F)F)cc3)cc21 do in these assays?
KB-3-1 cytotox: inactive; KB-V1 MDR tox: inactive

What do the screens show for `Cc1ccc(-c2c3c(nc4sc(C(N)=O)c(N)c24)CCC3)cc1`?
IL-1B inflam inh: inactive; KB-3-1 cytotox: inactive; KB-V1 MDR tox: inconclusive; MCF10A rereplic: 11.6µM; SW480 rereplic: inactive

How did O=C(Nc1cc(F)ccc1F)C1CCN(C(=O)c2cnn(-c3ccccc3)c2-n2cccc2)CC1 do in these assays?
KB-3-1 cytotox: inactive; KB-V1 MDR tox: inconclusive

What do the screens show for `FC(F)(F)c1nnc2c(Sc3ccccc3)nc3ccccc3n12`?
IL-1B inflam inh: inconclusive; KB-3-1 cytotox: 11.6µM; KB-V1 MDR tox: inconclusive; MCF10A rereplic: inconclusive; SW480 rereplic: inconclusive

How did CCOC(=O)[C@]12CCCC=C1N(CCC1=CCCCC1)C(=O)[C@H](CC(=O)NCC1CCCCC1)C2 do in these assays?
IL-1B inflam inh: inconclusive; KB-3-1 cytotox: 16µM; KB-V1 MDR tox: 15µM

How did Cc1ccccc1NC(=O)CSc1nc(-c2ccccc2)cn1-c1ccccc1F do in these assays?
KB-3-1 cytotox: inactive; KB-V1 MDR tox: inactive

How did CC(C)COC(=O)N(C)C[C@@H]1OCc2cnnn2CCCC(=O)N([C@@H](C)CO)C[C@H]1C do in these assays?
IL-1B inflam inh: inactive; KB-3-1 cytotox: inactive; KB-V1 MDR tox: inconclusive

How did Cc1ccc(C)c(S(=O)(=O)NC(C)CCc2ccccc2)c1 (centres undefined) do in these assays?
IL-1B inflam inh: inactive; KB-3-1 cytotox: inconclusive; KB-V1 MDR tox: inactive; MCF10A rereplic: inactive; SW480 rereplic: inactive

What do the screens show for `Cc1ccc(C(=O)N/C(=C/c2ccccc2)C(=O)NCC2CCCO2)cc1` (centres undefined)?
IL-1B inflam inh: inactive; KB-3-1 cytotox: inactive; KB-V1 MDR tox: inactive; MCF10A rereplic: inactive; SW480 rereplic: inactive

What do the screens show for `N/C(=C\c1ccccc1)c1ccncc1`?
KB-3-1 cytotox: inactive; KB-V1 MDR tox: inactive

Results for Cc1ccc(COC[C@H](CC(C)C)N2CCN(C(=O)c3cccc(C(F)(F)F)c3)CCC2=O)cc1 ?
IL-1B inflam inh: inactive; KB-3-1 cytotox: inactive; KB-V1 MDR tox: inconclusive

How did COc1ccc(C2NC(=O)c3sc4nc(C)c(C(C)=O)c(-c5ccc(Cl)cc5)c4c3N2)cc1 (centres undefined) do in these assays?
IL-1B inflam inh: inactive; KB-3-1 cytotox: inactive; KB-V1 MDR tox: inactive; MCF10A rereplic: 16.4µM; SW480 rereplic: inconclusive

Results for COc1ccccc1NC(=O)c1ccc(COc2ccccc2OC)cc1 ?
IL-1B inflam inh: inactive; KB-3-1 cytotox: inactive; KB-V1 MDR tox: inactive; MCF10A rereplic: inactive; SW480 rereplic: inactive

How did Cc1c(Cl)c([N+](=O)[O-])nn1CCCC(=O)Nc1c(Cl)cccc1Cl do in these assays?
IL-1B inflam inh: inactive; KB-3-1 cytotox: inactive; KB-V1 MDR tox: 7.31µM; MCF10A rereplic: inactive; SW480 rereplic: inactive

How did O=C(N/N=C\c1ccc(COc2ccc([N+](=O)[O-])cc2)o1)c1ccc(Cl)cc1 do in these assays?
IL-1B inflam inh: -60; KB-3-1 cytotox: inactive; KB-V1 MDR tox: inactive; MCF10A rereplic: inactive; SW480 rereplic: inactive

What do the screens show for `COCCNc1oc(/C=C/c2cccc(OC)c2)nc1S(=O)(=O)c1ccccc1`?
IL-1B inflam inh: inactive; KB-3-1 cytotox: inactive; KB-V1 MDR tox: inactive

What do the screens show for `COc1ccc(-c2noc(CSc3nc(N)cc(=O)[nH]3)n2)cc1`?
IL-1B inflam inh: inactive; KB-3-1 cytotox: 20.6µM!; KB-V1 MDR tox: inconclusive; MCF10A rereplic: inconclusive; SW480 rereplic: inactive
